# The supplement of paper PMC8728848
# This is one part of a sample in which the strongest signals are shown more often than they occur.
# B1: MGL2 (Mus musculus), Q8JZN1 (protein)
# chain: MTMRYENFQNLEREEKNQEMRNGDKKGGMESPKFALIPSQSFLWRILSWTHLLLFSLGLSLLLLVVISVIGSQNSQLRRDLGTLRAILDNTTSKIKAEFQSLDSRADNFEKGISSLKVDVEDHRQELQAGRDLSQKVTSLESTLEKREQALKTDLSDLTDHVQQLETDLKALTCQLANLKNNGSEVACCPLHWTEHEGSCYWFSESEKSWPEADKYCRLENSHLVVVNSLEEQNFLQNRLANVLSWMGLTDQNGPWRWVDGTDFDKGFKNWRPLQPDNWHGHMLGGGEDCAHFSYDGRWNDDVCQRHYHWICETELGKASSAHSPQLIASVP
# Columns and labels:
# Assay in all cases: glycan array binding signal (z-score within array); higher = stronger binding
# Conditions in all cases: glycan notation: IUPAC condensed, linker removed
# [1] = target: Fuc(a1-2)Gal(b1-3)GlcNAc(b1-2)Man(a1-3)[Fuc(a1-2)Gal(b1-3)GlcNAc(b1-2)Man(a1-6)]Man(b1-4)GlcNAc(b1-4)[Fuc(a1-6)]GlcNAc
# Outline: (§1)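 Glycan array binding is given as a within-array Z-score, which can be read as non-binding when negative. The arrays, 3228 of them, came from the Consortium for Functional Glycomics database and were retained only where the protein sequence was available. Z-scores were averaged across arrays of the same protein sequence at different concentrations or buffers and across linkers.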
# [2] = target: Fuc(a1-2)Gal(b1-3)GlcNAc(b1-3)[Neu5Ac(a2-6)Gal(b1-4)GlcNAc(b1-6)]Gal(b1-4)Glc
# Outline: as §1
# [3] = target: Fuc(a1-2)Gal(b1-4)GlcNAc(b1-2)[Fuc(a1-2)Gal(b1-4)GlcNAc(b1-4)]Man(a1-3)[Fuc(a1-2)Gal(b1-4)GlcNAc(b1-2)Man(a1-6)]Man(b1-4)GlcNAc(b1-4)GlcNAc
# Outline: as §1
# [4] = target: Fuc(a1-2)Gal(b1-4)GlcNAc(b1-6)GalNAc
# Outline: as §1
# [5] = target: Fuc(a1-2)Gal6S(b1-3)GlcNAc6S
# Outline: as §1
# [6] = target: Fuc(a1-2)[Gal(a1-3)]Gal(b1-3)GlcNAc(b1-2)Man(a1-3)[Fuc(a1-2)[Gal(a1-3)]Gal(b1-3)GlcNAc(b1-2)Man(a1-6)]Man(b1-4)GlcNAc(b1-4)GlcNAc
# Outline: as §1
# [7] = target: Fuc(a1-2)[Gal(a1-3)]Gal(b1-3)GlcNAc(b1-6)GalNAc
# Outline: as §1
# [8] = target: Fuc(a1-2)[Gal(a1-3)]Gal(b1-4)GlcNAc
# Outline: as §1
# [9] = target: Fuc(a1-2)[Gal(a1-3)]Gal(b1-4)[Fuc(a1-3)]GlcNAc(b1-3)GalNAc
# Outline: as §1
# [10] = target: Fuc(a1-2)[GalNAc(a1-3)]Gal(b1-4)GlcNAc(b1-2)Man(a1-3)[Fuc(a1-2)[GalNAc(a1-3)]Gal(b1-4)GlcNAc(b1-2)Man(a1-6)]Man(b1-4)GlcNAc(b1-4)[Fuc(a1-6)]GlcNAc
# Outline: as §1
# [11] = target: Fuc(a1-2)[GalNAc(b1-3)]Gal
# Outline: as §1
# Fuc(a1-4)GlcNAc = target: Fuc(a1-4)GlcNAc
# Outline: as §1
# [12] = target: Gal(a1-3)Gal(b1-3)[Fuc(a1-4)]GlcNAc(b1-2)Man(a1-3)[Gal(a1-3)Gal(b1-3)[Fuc(a1-4)]GlcNAc(b1-2)Man(a1-6)]Man(b1-4)GlcNAc(b1-4)GlcNAc
# Outline: as §1
# Gal(a1-3)GalNAc = target: Gal(a1-3)GalNAc
# Outline: as §1
# Gal(b1-3)Gal(b1-4)GlcNAc = target: Gal(b1-3)Gal(b1-4)GlcNAc
# Outline: as §1
# [13] = target: Gal(b1-3)GlcNAc(a1-6)Gal(b1-4)GlcNAc
# Outline: as §1
# [14] = target: Gal(b1-3)GlcNAc(b1-3)Gal(b1-4)GlcNAc(b1-2)Man(a1-3)[Gal(b1-3)GlcNAc(b1-3)Gal(b1-4)GlcNAc(b1-2)Man(a1-6)]Man(b1-4)GlcNAc(b1-4)GlcNAc
# Outline: as §1
# [15] = target: Gal(b1-3)GlcNAc(b1-6)Gal(b1-4)GlcNAc
# Outline: as §1
# [16] = target: Gal(b1-3)GlcNAc(b1-6)GalNAc
# Outline: as §1
# Gal(b1-4)Gal = target: Gal(b1-4)Gal
# Outline: as §1
# Gal(b1-4)Glc6S = target: Gal(b1-4)Glc6S
# Outline: as §1
# [17] = target: Gal(b1-4)GlcNAc(a1-6)Gal(b1-4)GlcNAc
# Outline: as §1
# [18] = target: Gal(b1-4)GlcNAc(b1-2)[Gal(b1-4)GlcNAc(b1-4)]Man(a1-3)[Gal(b1-4)GlcNAc(b1-2)[Gal(b1-4)GlcNAc(b1-6)]Man(a1-6)]Man(b1-4)GlcNAc(b1-4)GlcNAc
# Outline: as §1
# [19] = target: Gal(b1-4)GlcNAc(b1-2)[Gal(b1-4)GlcNAc(b1-6)]Man(a1-6)[Gal(b1-4)GlcNAc(b1-2)Man(a1-3)]Man(b1-4)GlcNAc(b1-4)[Fuc(a1-6)]GlcNAc
# Outline: as §1
# [20] = target: Gal(b1-4)GlcNAc(b1-3)Gal(b1-3)GalNAc
# Outline: as §1
# [21] = target: Gal(b1-4)GlcNAc(b1-3)Gal(b1-4)[Fuc(a1-3)]GlcNAc(b1-3)Gal(b1-4)[Fuc(a1-3)]GlcNAc
# Outline: as §1
# [22] = target: Gal(b1-4)GlcNAc(b1-6)GalNAc
# Outline: as §1
# [23] = target: Gal3S(b1-4)[Fuc(a1-3)]GlcNAc
# Outline: as §1
# Gal6S(b1-4)GlcNAc = target: Gal6S(b1-4)GlcNAc
# Outline: as §1
# GalNAc(a1-3)Gal = target: GalNAc(a1-3)Gal
# Outline: as §1
# [24] = target: GalNAc(a1-3)GalNAc(b1-3)Gal(a1-4)Gal(b1-4)Glc
# Outline: as §1
# GalNAc(b1-3)Gal = target: GalNAc(b1-3)Gal
# Outline: as §1
# GalNAc(b1-3)GlcNAc = target: GalNAc(b1-3)GlcNAc
# Outline: as §1
# GalNAc(b1-4)GlcNAc = target: GalNAc(b1-4)GlcNAc
# Outline: as §1
# [25] = target: GalNAc(b1-4)GlcNAc(b1-3)GalNAc(b1-4)GlcNAc
# Outline: as §1
# GalNAc(b1-4)GlcNAc6S = target: GalNAc(b1-4)GlcNAc6S
# Outline: as §1
# [26] = target: Glc(a1-6)Glc(a1-6)Glc(a1-6)Glc
# Outline: as §1
# Glc(b1-6)Glc = target: Glc(b1-6)Glc
# Outline: as §1
# GlcA(b1-3)Gal = target: GlcA(b1-3)Gal
# Outline: as §1
# GlcA(b1-3)GlcNAc = target: GlcA(b1-3)GlcNAc
# Outline: as §1
# [27] = target: GlcNAc(b1-3)Gal(b1-4)GlcNAc(b1-3)Gal(b1-4)GlcNAc(b1-3)Gal(b1-4)GlcNAc(b1-3)Gal(b1-4)GlcNAc(b1-2)[GlcNAc(b1-3)Gal(b1-4)GlcNAc(b1-3)Gal(b1-4)GlcNAc(b1-3)Gal(b1-4)GlcNAc(b1-3)Gal(b1-4)GlcNAc(b1-6)]Man(a1-6)[GlcNAc(b1-3)Gal(b1-4)GlcNAc(b1-3)Gal(b1-4)GlcNAc(b1-3)Gal(b1-4)GlcNAc(b1-3)Gal(b1-4)GlcNAc(b1-2)Man(a1-3)]Man(b1-4)GlcNAc(b1-4)[Fuc(a1-6)]GlcNAc
# Outline: as §1
# [28] = target: GlcNAc(b1-3)Gal(b1-4)GlcNAc(b1-6)[Gal(b1-3)]GalNAc
# Outline: as §1
# GlcNAc(b1-6)GalNAc = target: GlcNAc(b1-6)GalNAc
# Outline: as §1
# [29] = target: Man(a1-2)Man(a1-2)Man(a1-3)Man
# Outline: as §1
# [30] = target: Man(a1-3)[Man(a1-6)]Man(a1-6)[Man(a1-2)Man(a1-3)]Man(b1-4)GlcNAc(b1-4)GlcNAc
# Outline: as §1
# [31] = target: Neu5Ac(a2-3)Gal(b1-3)GlcNAc(b1-3)Gal(b1-4)GlcNAc
# Outline: as §1
# [32] = target: Neu5Ac(a2-3)Gal(b1-3)[Fuc(a1-4)]GlcNAc
# Outline: as §1
# [33] = target: Neu5Ac(a2-3)Gal(b1-4)GlcNAc(b1-2)Man
# Outline: as §1
# [34] = target: Neu5Ac(a2-3)Gal(b1-4)GlcNAc(b1-3)Gal
# Outline: as §1
# [35] = target: Neu5Ac(a2-3)Gal(b1-4)GlcNAc(b1-3)Gal(b1-4)GlcNAc(b1-2)Man(a1-3)[Neu5Ac(a2-3)Gal(b1-4)GlcNAc(b1-3)Gal(b1-4)GlcNAc(b1-2)Man(a1-6)]Man(b1-4)GlcNAc(b1-4)GlcNAc
# Outline: as §1
# [36] = target: Neu5Ac(a2-3)Gal(b1-4)[Fuc(a1-3)]GlcNAc(b1-3)Gal(b1-4)GlcNAc
# Outline: as §1
# [37] = target: Neu5Ac(a2-3)Gal(b1-4)[Fuc(a1-3)]GlcNAc(b1-6)[Gal(b1-3)]GalNAc
# Outline: as §1
# [38] = target: Neu5Ac(a2-6)Gal(b1-4)GlcNAc(b1-2)Man
# Outline: as §1
# [39] = target: Neu5Ac(a2-6)Gal(b1-4)GlcNAc(b1-2)Man(a1-6)[Gal(b1-4)GlcNAc(b1-2)Man(a1-3)]Man(b1-4)GlcNAc(b1-4)GlcNAc
# Outline: as §1
# [40] = target: Neu5Ac(a2-8)Neu5Ac(a2-8)Neu5Ac(a2-3)[Gal(b1-3)GalNAc(b1-4)]Gal(b1-4)Glc
# Outline: as §1
# Neu5Ac(b2-6)GalNAc = target: Neu5Ac(b2-6)GalNAc
# Outline: as §1
binder,measurement,setting,value
B1,glycan array binding signal (z-score),[1],-0.201
same,glycan array binding signal (z-score),[2],-0.188
same,glycan array binding signal (z-score),[3],-0.106
same,glycan array binding signal (z-score),[4],1.79
same,glycan array binding signal (z-score),[5],0.028
same,glycan array binding signal (z-score),[6],-0.255
same,glycan array binding signal (z-score),[7],0.323
same,glycan array binding signal (z-score),[8],-0.162
same,glycan array binding signal (z-score),[9],-0.252
same,glycan array binding signal (z-score),[10],-0.211
same,glycan array binding signal (z-score),[11],12.2
same,glycan array binding signal (z-score),Fuc(a1-4)GlcNAc,0.024
same,glycan array binding signal (z-score),[12],-0.193
same,glycan array binding signal (z-score),Gal(a1-3)GalNAc,-0.18
same,glycan array binding signal (z-score),Gal(b1-3)Gal(b1-4)GlcNAc,-0.137
same,glycan array binding signal (z-score),[13],0.067
same,glycan array binding signal (z-score),[14],-0.097
same,glycan array binding signal (z-score),[15],-0.035
same,glycan array binding signal (z-score),[16],2.02
same,glycan array binding signal (z-score),Gal(b1-4)Gal,-0.267
same,glycan array binding signal (z-score),Gal(b1-4)Glc6S,-0.225
same,glycan array binding signal (z-score),[17],-0.091
same,glycan array binding signal (z-score),[18],-0.247
same,glycan array binding signal (z-score),[19],-0.193
same,glycan array binding signal (z-score),[20],-0.14
same,glycan array binding signal (z-score),[21],-0.1
same,glycan array binding signal (z-score),[22],3.5
same,glycan array binding signal (z-score),[23],-0.228
same,glycan array binding signal (z-score),Gal6S(b1-4)GlcNAc,-0.276
same,glycan array binding signal (z-score),GalNAc(a1-3)Gal,1.48
same,glycan array binding signal (z-score),[24],-0.259
same,glycan array binding signal (z-score),GalNAc(b1-3)Gal,4.95
same,glycan array binding signal (z-score),GalNAc(b1-3)GlcNAc,8.82
same,glycan array binding signal (z-score),GalNAc(b1-4)GlcNAc,5.73
same,glycan array binding signal (z-score),[25],2.48
same,glycan array binding signal (z-score),GalNAc(b1-4)GlcNAc6S,3.46
same,glycan array binding signal (z-score),[26],0.014
same,glycan array binding signal (z-score),Glc(b1-6)Glc,-0.253
same,glycan array binding signal (z-score),GlcA(b1-3)Gal,-0.219
same,glycan array binding signal (z-score),GlcA(b1-3)GlcNAc,0.307
same,glycan array binding signal (z-score),[27],-0.062
same,glycan array binding signal (z-score),[28],-0.047
same,glycan array binding signal (z-score),GlcNAc(b1-6)GalNAc,6.85
same,glycan array binding signal (z-score),[29],-0.161
same,glycan array binding signal (z-score),[30],-0.006
same,glycan array binding signal (z-score),[31],-0.274
same,glycan array binding signal (z-score),[32],-0.173
same,glycan array binding signal (z-score),[33],-0.034
same,glycan array binding signal (z-score),[34],-0.3
same,glycan array binding signal (z-score),[35],0.166
same,glycan array binding signal (z-score),[36],-0.189
same,glycan array binding signal (z-score),[37],-0.139
same,glycan array binding signal (z-score),[38],-0.19
same,glycan array binding signal (z-score),[39],-0.174
same,glycan array binding signal (z-score),[40],-0.194
same,glycan array binding signal (z-score),Neu5Ac(b2-6)GalNAc,-0.176
